Assay outcomes from PubChem BioAssay.
In the library only some 7.4% were active in any assay of this set; here they are far more common.
FLuc counter: qHTS profiling assay for firefly luciferase inhibitor/activator using purifed enzyme and Km concentrations of substrates (counterscreen for miR-21 project); Luciferin 4-monooxygenase (Photinus pyralis), P08659; purified FLuc, Km substrates, luminescence inhibition; Potency, µM (series often up to 57.5 µM), inactives show at the top dose activity change, negative = inhibition, most hits filed as inhibitors; 360,000 tested, 6.9% active;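 note: plate controls were vehicle for no effect and reference inhibitor for full effect; nearly all actives have a fitted effect of over 55% in size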
Target sequence (P08659 whole entry, looked up): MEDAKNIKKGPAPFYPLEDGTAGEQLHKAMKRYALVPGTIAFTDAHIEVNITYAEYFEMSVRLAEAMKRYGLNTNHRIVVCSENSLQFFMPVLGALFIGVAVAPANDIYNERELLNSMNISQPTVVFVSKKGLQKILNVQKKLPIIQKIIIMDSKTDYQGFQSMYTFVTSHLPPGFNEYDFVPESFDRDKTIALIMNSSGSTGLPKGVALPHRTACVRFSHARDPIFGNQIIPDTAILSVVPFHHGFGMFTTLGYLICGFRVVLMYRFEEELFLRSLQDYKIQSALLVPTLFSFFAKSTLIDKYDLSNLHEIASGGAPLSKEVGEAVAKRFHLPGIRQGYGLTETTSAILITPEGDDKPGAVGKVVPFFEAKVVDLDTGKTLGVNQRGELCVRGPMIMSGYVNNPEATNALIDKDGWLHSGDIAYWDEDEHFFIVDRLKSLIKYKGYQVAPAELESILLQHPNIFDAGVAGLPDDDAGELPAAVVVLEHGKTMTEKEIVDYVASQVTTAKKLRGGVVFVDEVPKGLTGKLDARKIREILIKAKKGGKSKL
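Purified P. pyralis luciferase, 10 nM final, with Km-level 10 uM D-luciferin and 10 uM ATP in 50 mM Tris acetate pH 7.5, 10 mM Mg acetate, 0.01% Tween-20, 0.05% BSA; 6-point qHTS titration about 60 µM downward; luminescence read.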
SMN2 splice up: qHTS Assay for Enhancers of SMN2 Splice Variant Expression. HEK293 SMN2-luciferase splicing reporter, luminescence, 30-36 h. Potency, µM (titrated, usually from 46.1 µM), inactives show at the highest dose activity change, positive = activation, usual class: activators. 210,000 tested, 2.8% active. AID 1458, 2008; note: % of control where 0% means no effect; nearly all actives have a fitted effect of over 55% in size
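HEK293 cells carry an SMN2 […]–luciferase reporter in which exon 7 inclusion puts luciferase in frame. Cells were plated 10-12 h before compound addition, then incubated 30-36 h at 37C. ONE-Glo luminescence was read; sodium butyrate at 4.5 mM final served as control.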
p53 reactivation: qHTS assay for re-activators of p53 using a Luc reporter | Potency, µM (series often up to 92.2 µM), without a hit: at the top dose activity change, positive = activation, actives largely listed as activators | H1299 p53-A138V BP100-luciferase reporter, luminescence, 24 h | AID 504706, 2011 | 320,000 tested, 0.063% active; note: % of control where 0% means no effect; nearly all actives have a fitted effect of over 45% in size
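H1299 (p53-null), stable ts p53-A138V + BP100-Luc; 1000 cells/well, Opti-MEM/10% FBS; cpd 4 pt, 1:5; 24 h, 37 deg C, 5% CO2; detection reagent 10 min RT; luminescence.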
Rab9 prom act: qHTS Assay for Rab9 Promoter Activators | Huh7 Rab9 promoter-luciferase reporter, luminescence, 24 h | 320,000 tested, 2.8% active | Potency, µM (top dose mostly 9.22 µM), for inactives: at the top dose activation, negative = inhibition, hits mostly activators; note: % of control where 0% means no effect; nearly all actives have a fitted effect of over 60% in size
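Luminescence from Amplite-detected luciferase (10 minutes, ambient) reports Rab9 promoter activation. Before that, stable Rab9-luciferase Huh7 cells (1500/well, reduced-serum OP-MEM I plus 10% FBS) were exposed to compound for 24 hours at 37C.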
ELG1 genotoxic: qHTS screen for small molecules that induce genotoxicity in human embryonic kidney (HEK293T) cells expressing luciferase-tagged ELG1; HEK293T ELG1-luciferase reporter, luminescence, 16 h; 330,000 tested, 1.3% active; Potency, µM (doses to about 46 µM), for inactives: at the highest dose activity change, positive = activation, most hits filed as activators; note: % of control where 0% means no effect; nearly all actives have a fitted effect of over 60% in size
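HEK293T cells expressing luciferase-tagged ELG1 were exposed to compound or DMSO vehicle for 16 hr at 37 °C and 5% CO2. Luciferase activity was then measured with ONE-Glo after 30 min at room temperature.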
NPC1 prom act: qHTS Assay for NPC1 Promoter Activators; Huh7 NPC1 promoter luciferase reporter, 24 h; AID 485313, 2010; 320,000 tested, 2.4% active; Potency, µM (series often up to 9.22 µM), inactives show top-dose activation, most hits filed as activators; note: % of control where 0% means no effect; nearly all actives have a fitted effect of over 60% in size
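Stable NPC1-promoter luciferase Huh7 line; cpd (DMSO) 24 h, 37 °C, 5% CO2; Amplite luciferase reagent 10 min RT; luminescence readout. qHTS format.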
Starred values were filed as active, the others as inactive; ? = inconclusive; . = not tested or not shown; [ ] = dose if it differs, or a comment. Calls come from the whole dose curve; as a rule, active = well fitted curve in the direction sought with a large enough effect; inconclusive = small, poorly fitted or top-dose-only effect, or another doubt; inactive = no such curve, though single readings can be large; an effect the other way counts as inactive or inconclusive. Potency is the fitted concentration of half-maximal effect.

SMILES | FLuc counter | SMN2 splice up | p53 reactivation | Rab9 prom act | ELG1 genotoxic | NPC1 prom act
O=C(Nc1ccc(Cl)cc1)C1C2CCCCC21 (stereo not given) | 4.8µM* | . | . | 4µM* | ? | 4µM*
O=C(Nc1cccc(C(=O)N2CCCCC2)c1)c1nsc2ccccc12 | 5.4µM* | . | . | . | . | .
O=S(=O)(Nc1ccc(-n2cnnn2)cc1)c1cccc(Cl)c1 | 5% | . | -11% | 1% | 0% | -7%
COc1ccc2c(c1)Cc1sc(NC(C)=O)nc1-2 | 4.8µM* | 5.6µM* | 59% | 0.79µM* | 8.2µM* | 1µM*
COc1ccccc1N1CCN(C(=O)NCc2cccc(C(F)(F)F)c2)CC1 | 1% | . | -4% | 1% | -12% | -33%
CC1(C(=O)O)NCCc2cc(O)c(O)cc21 (stereo not given) | . | 1% | . | . | . | .
COCCSc1nnc(NC(=O)c2ccc3c(c2)OCO3)s1 | ? | ? | 1% | ? | ? | ?
COc1cccc(NC(=O)CSc2nnc(C)s2)c1 | 5% | ? | 0% | -4% | 12% | 0%
c1ccc(-c2cc(N3CCCCCC3)n[nH]2)cc1 | 21µM* | ? | ? | ? | 16µM* | ?
Nc1c(C(=O)NC2CCCCC2)nsc1C(=O)OCC(=O)NC1CCCCC1 | -6% | -21% | ? | -11% | -9% | -11%
Brc1ccc(CNc2ccc3ncccc3c2)cc1 | 11µM* | . | 20% | 27% | ? | ?
CCN1CCc2c(sc(NC(=O)c3ccc4ccccc4c3)c2C(N)=O)C1 | 2.4µM* | . | -7% | 14% | 8% | 21%
O=C1CCC(=O)N1c1ccc(CSc2nc3ccccc3[nH]2)cc1 | ? | -9% | 17% | 22% | ? | 13%
CNc1ncncc1-c1ccccc1OC | . | -9% | . | . | . | .
Cc1ccc(O)c(NC(=O)c2cc(-c3ccccc3)on2)c1 | ? | . | 13% | 15% | 16µM* | ?
Cc1ccc(CN(C)C(=O)COC(=O)CSc2cc(C)c3ccccc3n2)cc1 | 3% | . | 0% | -8% | -1% | -2%
COc1cc(/C=N/Nc2ccccn2)ccc1OCC(C)C | 2.7µM* | ? | 2% | ? | 15% | ?
COc1ccc(CN=C(Nc2ccccc2)SC2CC(=O)NC2=O)cc1 (stereo not given) | 6.7µM* | . | 18% | ? | ? | ?
C/C(=N\OC(=O)c1ccc(F)cc1)c1nccs1 | 0.67µM* | -6% | 4% | 3% | -1% | -4%
Cc1c(OCC(=O)N2CCC(C(=O)NCCCC(=O)O)CC2)ccc2c1oc(=O)c1ccccc12 | ? | . | 1% | -3% | 0%[9.26 µM] | -3%
CC(C)(C)C(=O)c1cnc(Nc2ccccc2Cl)s1 | 2.4µM* | 13µM* | . | . | . | .
Brc1ccc(-c2ccc(/C=N/Nc3nc4ccccc4[nH]3)o2)cc1 | 0.85µM* | 7.9µM* | ? | ? | ? | ?
COc1cc(C(=O)n2nc(-c3ccco3)nc2NCc2ccc(Cl)cc2)cc(OC)c1OC | -2% | 8% | . | . | . | .
CCOc1ccc(CCNC(=O)CCn2c(=O)c3cccn3c3cccnc32)cc1 | -2% | . | . | . | . | .
C[C@@H]1O[C@H](O[C@@H]2[C@@H](Oc3cc(O)c4c(c3)O[C@H](c3ccc(O)cc3)CC4=O)O[C@@H](CO)[C@@H](O)[C@H]2O)[C@@H](O)[C@H](O)[C@@H]1O | . | -4%[20.6 µM] | . | . | . | .
SMILES | FLuc counter | SMN2 splice up | p53 reactivation | Rab9 prom act | ELG1 genotoxic | NPC1 prom act
Cc1ccccc1Nc1c(-c2cccnc2)nc2cccc(C)n12 | -4% | -81% | 0% | -2% | -7% | -2%
CCc1ccccc1NC(=O)Nc1ccc(F)cc1 | ? | . | 4% | 15% | 1% | 0%
CCn1c(=O)c2sccc2n2c(CCC(=O)NCc3ccc(Cl)cc3)nnc12 | -1% | -9% | . | . | . | .
COc1ccc(NS(=O)(=O)c2c(C)nc3scc(C)n3c2=O)cc1 | 0% | -22% | . | . | . | .
O=C(NCc1ccco1)c1cc2c(s1)CCCCC2 | 13µM* | 14µM* | 21% | 1.6µM* | 12µM* | 4µM*
COc1ccc(NC2=Nc3cccc4cccc2c34)cc1OC | ? | -9% | -3% | -2% | -3% | 6%
Cc1ccc(C(=O)N/N=C/c2ccc(-c3cccc(Cl)c3)o2)cn1 | ? | . | -2% | -1% | -6% | -6%
N#C/C(=N\Nc1ccc(Br)cc1)C(=N)N1CCOCC1 | ? | ? | 16% | 4µM* | ? | 3.5µM*
CCCOc1ccc(NC(=O)CC2C(=O)N(c3ccc(C)cc3)C(=O)N2C2CCCC2)cc1 (stereo not given) | -10% | 6% | . | . | . | .
COc1ccc(NC(=O)COC(=O)CCCOc2ccc(Cl)cc2Cl)cc1 | ? | 16% | -12% | -2% | 4% | 2%
Cc1cc(/C=C2\SC(=O)N(C)C2=O)c(C)n1-c1ccc(O)cc1 | 0.48µM* | . | . | 0.2µM* | 0.65µM* | 0.45µM*
COc1ccc(Cl)cc1NC(=O)Cn1c(=O)n(CCC(=O)NCc2ccc3c(c2)OCO3)c(=O)c2ccccc21 | 3% | 2% | . | . | . | .
Cc1cc(/C=C2\SC(=S)N(C)C2=O)c(C)n1-c1cccc(O)c1 | 1.1µM* | . | ? | 15% | ? | ?
S=C(NCCc1ccccc1)N/N=C/c1cccc(Cl)c1Cl | -1% | 17% | ? | -2% | 6% | 0%
CCn1c(CCNC(=O)c2cccs2)nnc1SCC(=O)Nc1ccc(Cl)cc1 | 17µM* | -22% | -1% | -3% | 12% | 0%
CC(C)(C)C1CCC(=NOC(=O)c2ccc(F)cc2)CC1 (stereo not given) | 19µM* | 1% | -1% | 3% | 0% | -7%
CCc1cc(C(=O)N2CCCC(CNC(=O)c3ccc(-c4ccccc4)cc3)C2)no1 (stereo not given) | 12µM* | . | -1% | 27% | -5% | -4%
CCOc1ccc(N2C(=O)/C(=C/c3cc(OC)c(OC)c(OC)c3)N(CC(=O)OC)C2=S)cc1 | 4% | -40% | 10% | 2% | -3% | -3%
O=C(Nc1ccncc1)c1ccccc1F | -2% | -9% | -2% | -1% | -11% | -3%
Cc1noc(Cn2c(=O)c3ccccc3n(CC(=O)Nc3cccc(Cl)c3C)c2=O)n1 | -3% | . | . | . | . | .
Cc1ccc2nc(-c3c[nH]c4ccccc34)c(Nc3ccc(F)cc3)n2c1 | 6% | 14µM* | . | . | . | .
